We go through 8 compounds from PubChem BioAssay AID2202239 (National Center for Advancing Translational Sciences (NCATS), 2025).

Structures are written as SMILES. Active and inactive are the calls of the source. The call rests on the fitted dose curve; in most records, active means well fitted inhibition curve with a large enough effect; inactive means flat fitted curve, though single readings scatter. Square brackets hold non-standard residues; d marks the D form. Peptide text beside a SMILES is read from it. Dolaproine = CO[C@@H]([C@@H]1CCCN1)[C@@H](C)C(=O)O; Dil = CC[C@H](C)[C@H](NC)[C@@H](CC(=O)O)OC; NMeV = CN[C@H](C(=O)O)C(C)C

The nature of the test: Identification of antibody-drug conjugate (ADC) payloads which are substrates of ATP-binding cassette drug efflux transporters: ABCB1-HeLa-KB-8-5-11 cell line with tariquidar. To be noted: KB-8-5-11 (P-gp) + tariquidar, viability, CellTiter-Glo, 48 h. The text has this: Antibody-drug conjugates (ADCs) feature an antibody recognizing a specific protein joined to a potent toxic payload. Numerous antibody-drug conjugates have received FDA approval; however, clinical resistance arises. Resistance mechanisms include decreased expression or mutation of the antibody target, impaired payload release, or increased expression of ATP-binding cassette (ABC) efflux transporters associated with multidrug resistance. We therefore sought to characterize the interaction of ABC multidrug transporters with ADC payloads. We performed a high-throughput screen with 27 common ADC payloads using cells lines expressing ABC transporters P-glycoprotein (P-gp, encoded by ABCB1) or ABCG2 (encoded by ABCG2). Confirmatory assays were also performed using cells transfected to express P-gp, ABCG2, or MRP1 (encoded by ABCC1). Several commonly used ADC payloads were substrates of P-gp, including calicheamicin gamma1, monomethyl auristatin E, DM1, and DM4. All the pyrrolobenzodiazepines tested - SJG136, SGD-1882, SG2057, and SG3199 - were substrates of P-gp, ABCG2, and MRP1. […] These findings highlight the risk of transporter-mediated resistance with certain ADC payloads and underscore the importance of selecting payloads that evade ABC transporter recognition in future ADC development.
HEK-293 cells were transfected with empty vector (pcDNA) or vector containing the human ABCB1 (MDR-19), ABCG2 (R-5), or ABCC1 gene (MRP1) and were maintained in EMEM with 2 mg/mL G418 added to maintain transporter expression. The HeLa derivative KB-3-1 and the P-gp overexpressing KB-8-5-11 subline were maintained in DMEM; KB-8-5-11 additionally received 100 ng/mL colchicine. H460 parental cells were obtained from the Division of Cancer Treatment and Diagnosis Tumor Repository, National Cancer Institute at Frederick, MD and were cultured in RPMI. The ABCG2 expressing subline H460 MX20 was generated by selecting H460 cells in 20 nM mitoxantrone. Media in all cases was supplemented with 10% FBS and 1% penicillin-streptomycin. We explored 27 common ADC payloads, in two orthogonal, paired cell line sets-a drug selected and transfected set for each transporter--to identify substrates of the ABC transporters P-gp and ABCG2. Compounds were sourced from Levena Biopharma (San Diego, CA), Selleck Chem (Houston, TX), ChemieTek (Indianapolis, IN), or Microsource Discovery Systems (Gaylordsville, CT). Screening was performed as previously described. Briefly, cells were plated at a density of 500 cells/well in 1536 well plates with compounds added using a 1536-head pin tool (Kalypsys, San Diego CA). Cells were incubated with cytotoxic drugs and processed with CellTiter Glo reagent (Promega, Madison, WI) to determine viability after 48 hours. P-gp substrates were identified by comparing compound activity between paired sets of low-expressing (sensitive) and over-expressing (resistant) cell lines.
A general note: ATP-based viability assays read luminescence as a measure of living cells.
Take `COc1cccc2c1C(=O)c1c(O)c3c(c(O)c1C2=O)C[C@@](O)(C(=O)CO)C[C@@H]3O[C@H]1C[C@H](N)[C@H](O)[C@H](C)O1`: the Potency is 236 nM (active).

On to `CCc1c2c(nc3ccc(O)cc13)-c1cc3c(c(=O)n1C2)COC(=O)[C@]3(O)CC`, for which the Potency is 298 nM (active).

In the case of `COc1ccc(C2=CN3C(=O)c4cc(OC)c(OCCCOc5cc6c(cc5OC)C(=O)N5C=C(c7ccc(N)cc7)C[C@@H]5C=N6)cc4N=C[C@H]3C2)cc1`, the Potency is 59.4 nM (active).

`Cc1nc(Nc2ncc(C(=O)Nc3c(C)cccc3Cl)s2)cc(N2CCN(CCO)CC2)n1`: the Potency was 13300 nM (active).

On to `CC[C@]1(O)CC2CN(CCc3c([nH]c4ccccc34)[C@@](C(=O)OC)(c3cc4c(cc3OC)N(C)[C@H]3[C@@](O)(C(=O)OC)[C@H](OC(C)=O)[C@]5(CC)C=CCN6CC[C@]43[C@@H]65)C2)C1` (stereo partly drawn), for which the Potency was 6.7 nM (active).

On to `COC(=O)c1cc2c3c(cc(O)c2[nH]1)N(C(=O)c1cc2cc(OC)c(OC)c(OC)c2[nH]1)CC3CCl` (stereo not drawn), for which the Potency was 0.6 nM (active).

Consider `CC[C@H](C)[C@@H]([C@H](N)CC(=O)N1CCC[C@H]1[C@H](OC)[C@@H](C)C(=O)N[C@@H](Cc1ccccc1)c1nccs1)N(C)C(=O)[C@@H](NC(=O)[C@H](C(C)C)N(C)C)C(C)C`, for which the Potency is 0.0472 nM (active).

For `CC[C@H](C)[C@@H]([C@@H](CC(=O)N1CCC[C@H]1[C@H](OC)[C@@H](C)C(=O)N[C@@H](Cc1ccccc1)C(=O)O)OC)N(C)C(=O)[C@@H](NC(=O)[C@@H](NC)C(C)C)C(C)C` (H-[NMeV]V[Dil][Dolaproine]F-OH), the Potency was 37.5 nM (active).
